A selection: hits, their analogues and other compounds. The true share with any hit is near 1.8%.
CIT2 TOR yeast: yeast TOR pathway CIT2-GFP modulation; S. cerevisiae CIT2-GFP strain, flow cytometry, 3 h; 100 means same as DMSO wells; GFP response vs DMSO, % at 10 µM; hit rate 0.065% among 320,000;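 active = GFP response relative to DMSO above a set limit, near the screen mean plus 3 SD, cut at about 150% in these data; inconclusive = Fewer than 70 cells measured for a yeast strain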;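 note: ratio of well median GFP fluorescence to mean of DMSO wells on the plate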
Myeloid diff MLP: compounds promoting myeloid differentiation | ER-HoxA9 myeloid progenitors, lysozyme-GFP differentiation, flow cytometry | calls only at 10 µM | hit rate 1% among 360,000 | AID 624256;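 active = normalized GFP-positive differentiation at or above the plate's own cutoff, the solvent-only control mean plus 3 SD; inconclusive = no clear call, values can overlap the other calls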;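 note: cells exposed to compound for four days before flow analysis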
MEP2 TOR yeast: modulators of TOR pathway MEP2-GFP in S. cerevisiae; S. cerevisiae MEP2-GFP strain, flow cytometry GFP, 3 h; 100% = DMSO control level; GFP response vs DMSO, % at 10 µM; hit rate 0.51% among 330,000; AID 2016;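 active = GFP response versus DMSO above a set limit, roughly screen mean plus 3 SD, cut at about 180% in these data; inconclusive = fewer than 70 cells counted for a yeast strain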;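 note: median GFP fluorescence of the barcode-gated MEP2-GFP cells per well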
LAP4-GFP MLPCN: yeast TOR pathway LAP4-GFP modulation; S. cerevisiae LAP4-GFP multiplex, flow cytometry GFP, 3 h; median GFP as percent of DMSO wells; GFP response vs DMSO, % at 10 µM; hit rate 0.34% among 320,000; AID 2023;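 active = GFP response vs DMSO above a set limit, about the screen mean plus 3 SD, cut at about 150% in these data; inconclusive = under 70 cell events counted for the yeast strain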
RPL19A TOR yeast: modulators of TOR pathway RPL19A-GFP in S. cerevisiae; S. cerevisiae RPL19A-GFP strain, flow cytometry, 3 h; active compounds read low; percent response vs DMSO, % at 10 µM; hit rate 0.3% among 330,000;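 active = percent response vs DMSO below 50%; inconclusive = fewer than 70 events counted for the yeast strain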;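 note: median channel GFP fluorescence of the barcoded RPL19A-GFP strain; ratio of sample median GFP to plate DMSO average so 100% = DMSO; lower means less RPL19A-GFP as with rapamycin TOR inhibition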
AGP1-GFP MLPCN: modulators of TOR pathway AGP1-GFP in S. cerevisiae; hit rate 0.02% among 320,000; GFP response vs DMSO, % at 10 µM; S. cerevisiae AGP1-GFP multiplex flow cytometry, 3 h; GFP as percent of DMSO wells;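 active = GFP response relative to DMSO above a set limit, near screen average plus 3 SD, cut at about 150% in these data; inconclusive = fewer than 70 cells counted for the yeast strain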;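 note: median GFP channel fluorescence of the gated AGP1 strain per well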
LAP4 cherry2: reconfirmed LAP4-GFP TOR pathway modulator in yeast. shares compounds with LAP4-GFP MLPCN. S. cerevisiae LAP4-GFP strain, flow cytometry GFP, 3 h. GFP response vs DMSO, % at 10 µM. hit rate 20% among 590;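 active = GFP signal as percent of the solvent control above about 150%, meaning raised reporter expression, limit read from the data; inconclusive = fewer than 70 cells counted in the well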;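 note: ratio of well median GFP fluorescence to plate DMSO mean so 100% = DMSO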
MEP2-GFP pick2: yeast MEP2-GFP modulation, second cherry pick. shares compounds with LAP4-GFP MLPCN. S. cerevisiae MEP2-GFP strain, flow cytometry GFP, 3 h. hit rate 10% among 590. GFP response vs DMSO, % at 10 µM;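 active = GFP signal above 150% of the solvent control wells, that is a rise of more than half; inconclusive = fewer than 70 yeast cells counted in the well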;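 note: median channel GFP fluorescence of all gated yeast cells per well; ratio of median GFP to plate DMSO average so 100% = DMSO level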
RPL19A-GFP pick2: second confirmation of modulators of TOR reporter RPL19A-GFP in yeast | hit rate 3% among 590 | shares compounds with LAP4-GFP MLPCN | S. cerevisiae RPL19A-GFP strain, flow cytometry GFP, 3 h; active compounds read low; 100% means same as DMSO wells | GFP response vs DMSO, % at 10 µM;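 active = under 65% GFP response relative to DMSO; inconclusive = yeast strain with under 70 measured events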;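 note: median GFP channel fluorescence per well over the all cells gate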
CIT2 GFP CP2: reconfirmed modulator of CIT2-GFP TOR reporter in yeast; GFP response vs DMSO, % at 10 µM; AID 2624; S. cerevisiae CIT2-GFP strain, flow cytometry GFP, 3 h; DMSO control wells read 100%; shares compounds with LAP4-GFP MLPCN; hit rate 8% among 590;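 active = GFP response vs DMSO above about 150%, limit read from the data; inconclusive = fewer than 70 events counted for a yeast strain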;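 note: median green fluorescence per well over all gated yeast cells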
AGP1 GFP CP2: yeast AGP1-GFP TOR reporter modulation, second cherry pick. shares compounds with LAP4-GFP MLPCN. S. cerevisiae AGP1-GFP strain, flow cytometry GFP, 3 h. percent response vs DMSO, % at 10 µM. 590 tested, under 10 active;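 active = over 150 percent of DMSO response; inconclusive = yeast strain measured with under 70 events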;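 note: median GFP channel fluorescence over all cells without mother daughter split; sample median GFP divided by mean DMSO control so 100% equals DMSO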
s288c autofluor: counter-screen for compound autofluorescence in yeast s288c cells; shares compounds with LAP4-GFP MLPCN; S. cerevisiae s288c, 520 nm autofluorescence, flow cytometry, 3 h; active compounds read high; zero means same as solvent-only cells; fluorescence change (kMESF span) at 33 µM; 610 tested, under 10 active;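 active = fluorescence span over the dose series, or activity score, above about 33, limit read from the data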
Numbers without * were called inactive; i = inactive; ? = inconclusive; / = no result given.

SMILES | CIT2 TOR yeast | Myeloid diff MLP | MEP2 TOR yeast | LAP4-GFP MLPCN | RPL19A TOR yeast | AGP1-GFP MLPCN | LAP4 cherry2 | MEP2-GFP pick2 | RPL19A-GFP pick2 | CIT2 GFP CP2 | AGP1 GFP CP2 | others
Cc1cc(S(=O)(=O)ON2C(=O)c3ccccc3C2=O)ccc1F | 95 | i | 101 | 173* | 99 | 90 | / | / | / | / | / | s288c autofluor=1.2
O=C(CN(C1CCCCC1)S(=O)(=O)c1ccc(Cl)cc1)N1CCOCC1 | 96 | i | 150 | 90 | 54 | 48 | 99 | 100 | 98 | 99 | 97
COCCc1nc2ccc(C(=O)NCc3cccc(-n4cccn4)c3)cc2o1 | 92 | i | 87 | 88 | 93 | 93 | / | / | / | / | /
C=CCc1cccc(/C=N/NC(=O)CCCNc2ccc(C)cc2)c1O | 81 | i | 92 | 95 | 96 | 86 | / | / | / | / | /
O=C(CSc1nnc(COc2ccc(F)cc2)o1)N1c2ccccc2CCc2ccccc21 | 95 | i | 100 | 98 | 101 | 103 | / | / | / | / | /
COc1ccc(CCNC(=O)CN(c2ccccc2OC)S(=O)(=O)c2ccc(C)cc2)cc1 | 103 | i | 98 | 94 | 95 | 100 | / | / | / | / | /
O=C(CN1C(=O)c2cccnc2Oc2ccc(Cl)cc21)NCCCc1ccccc1 | 103 | i | 106 | 114 | 106 | 111 | / | / | / | / | /
CC(=O)c1ccc(NC(=O)Cn2c3ccccc3c3nc(=O)cc(C)n32)cc1 | 84 | i | 156 | 92 | 56 | 71 | 100 | 102 | 100 | 97 | 100
CCOC(=O)c1sc(Nc2ccccc2Cl)nc1C | 82 | i | 168 | 109 | 52 | 73 | 99 | 98 | 100 | 94 | 95
Cc1ccc2[nH]c(C)c(/C=C/c3cc[n+](C)cc3)c2c1 | 224* | ? | 344* | 209* | 124 | 110 | / | / | / | / | / | s288c autofluor=17
COC(=O)C1C(c2ccccc2)C(C(=O)N2CCN(C)CC2)C1c1ccccc1 (stereo unspecified) | 82 | i | 94 | 96 | 93 | 85 | / | / | / | / | /
CCC(=O)N1CCN(c2ccc(NC(=O)c3ccc4ccccc4c3)cc2)CC1 | 99 | i | 102 | 96 | 99 | 91 | / | / | / | / | /
Cc1cc(NC(=O)CS(=O)(=O)c2cn(Cc3cccc(Br)c3)c3ccccc23)no1 | / | i | / | / | / | / | / | / | / | / | /
COc1ccc(N(CC(=O)NC2CCCCC2)S(=O)(=O)c2cccnc2)cc1 | 105 | i | 110 | 104 | 102 | 107 | / | / | / | / | /
CCCN(CC(=O)Nc1ccccc1C)C(=O)COC(=O)CSc1ccc([N+](=O)[O-])cc1 | 106 | i | 104 | 121 | 105 | 114 | / | / | / | / | /
O=C(CCC1CCCN(C2C3CC4CC(C3)CC2C4)C1)NCc1ccc(F)c(F)c1 (stereo unspecified) | 92 | i | 102 | 97 | 95 | 91 | / | / | / | / | /
Oc1c(C(Nc2cccc(C(F)(F)F)c2)c2ccncc2)ccc2cccnc12 (stereo unspecified) | 90 | i | 88 | 170* | 91 | 88 | / | / | / | / | / | s288c autofluor=0.7

Screening data (PubChem)
